The record followed here is PubChem BioAssay (NCI).

Compounds without any hit were thinned out: in the full panel of roughly 83,000, 20% have a hit.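 Cells were grown in 96-well plates and exposed to the test compound at a single concentration for 48 hours; results are reported as percent growth, with values below 10 considered active.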 Values without a mark were called inactive. Calls of active or inactive are those of the source.

What all share (experiment): NCI-60 one-dose screen, 48 h (100 = growth as untreated, 0 = no growth, -100 = all killed)
What all share (conditions): 10 µM unless noted

Assay [1] has as its system HCT-15 colon.
Assay [2] relates to HT29 colon.
Assay [3] relates to SNB-75 CNS.
The test system of assay [4] is SNB-19 CNS.
Assay [5] has as its system U251 CNS.
Assay [6] concerns PC-3 prostate.
Assay [7] concerns SK-MEL-5 melanoma.
The subject of assay [8] is UACC-62 melanoma.
In assay [9] the test system is LOX IMVI melanoma.
Assay [10] relates to SK-MEL-28 melanoma.
The test system of assay [11] is SK-MEL-2 melanoma.
The test system of assay [12] is EKVX NSCLC.
Assay [13] relates to SN12C renal.
Assay [14] concerns UO-31 renal.
Assay [15] deals with TK-10 renal.
Assay [16] deals with ACHN renal.
Assay [17] concerns CAKI-1 renal.
The test system of assay [18] is A498 renal.
In assay [19] the test system is HL-60(TB) leukemia.
Assay [20] concerns CCRF-CEM leukemia.

As to `Cc1ccc(NC2=N[C@]34CC(=O)CC[C@]3(C)[C@H]3CC[C@]5(C)C(=O)CC[C@H]5[C@@H]3C[C@@H]4S2)c(C)c1`, the growth in [1] was 0.807% (active); in [2], 3.81% (active); in [3], 35.1%; in assay [4], 44%; in assay [5] it was 18.4%; in [6] it was 15.8%. The growth in [7] was 51.4%; in assay [8] it was 39%; in assay [9] it was -16.6% (active); in assay [10], 50.8%; in assay [11], 72.6%; in [12], 51.9%. Moreover, the growth in assay [13] was 26.2%; in [14] it was 34.3%; in assay [15], 63.3%; in assay [16], 32.3%; in [17], 49.8%; in assay [18] it was 66.7%. Besides, the growth is 9.29% (active) in [19] and 7.99% (active) in [20].

On to `C=C[Se]CC(=O)/C=C/c1ccccc1`, for which the growth in assay [1] was 96.3%; in [2] it was 80.7%; in assay [3], 49.4%; in assay [4] it was 31.3%; in [5] it was 26.4%; in [6] it was 29.1%. The growth in assay [7] was 92.2%; in assay [8] it was 92.4%; in assay [9], 93.9%; in assay [10], 96.1%; in assay [11], 99.9%; in [12], 70.4%. Further, the growth is 73.6% in assay [13]; 39.4% in [14]; 103% in assay [15]; 95.5% in assay [16]; 106% in assay [17]; 65.3% in assay [18]. In addition, in assay [19], the growth is 42.2%.

Turning to `C=CCOC(=O)C(Br)CC` (stereo not drawn), the growth in [1] is 108%; in assay [2], 110%; in assay [3], 97.1%; in assay [4], 109%; in [5] it was 101%; in assay [6] it was 95%. Besides, the growth in assay [7] is 99.3%; in assay [8], 98.8%; in assay [9] it was 95.8%; in assay [10], 110%; in assay [11], 106%; in [12], 107%. In addition, the growth in [13] was 111%; in assay [14], 94.6%; in [15] it was 103%; in [16], 100%; in assay [17], 101%; in assay [18] it was 90.4%. In addition, the growth is 101% in assay [19] and 107% in assay [20].

Regarding `CC1(C)S[C@H]2CC[C@H]3OC(=O)[C@@H]1N23`, the growth was 106% in assay [1]; 106% in [2]; 90.9% in assay [3]; 101% in [4]; 115% in assay [5]; 87% in assay [6]. Besides, the growth in assay [7] is 111%; in [8], 93.4%; in [9] it was 103%; in [10], 108%; in assay [11], 94.4%; in [12], 88.4%. The growth in assay [13] is 119%; in assay [14], 53.9%; in [15], 91.9%; in assay [16], 114%; in [17], 66.6%; in assay [18] it was 93.1%. Moreover, the results for the growth in assay [19] and in [20] were 60.9% and 82.9%, respectively.

With `C[N+]1(CC#CC[N+]2(C)CCCC2)CCCC1`, the growth in [1] was 103%; in assay [2], 101%; in assay [3], 88.4%; in assay [4], 104%; in [5] it was 107%; in [6], 92.7%. For the same molecule, the growth is 101% in [7]; 99.9% in [8]; 93.6% in assay [9]; 111% in assay [10]; 98.5% in [11]; 97.5% in assay [12]. Further, the growth in [13] was 102%; in [14], 94.4%; in assay [15] it was 96.3%; in [16], 108%; in assay [17], 97.1%; in assay [18] it was 84.6%. Also, in assay [19], the growth is 94.1%.

`C/C(=C\c1ccn(-c2ccc(N)c(C(F)(F)F)c2)n1)[C@@H]1C[C@@H]2O[C@]2(C)CCC[C@H](C)[C@H](O)[C@@H](C)C(=O)C(C)(C)[C@@H](O)CC(=O)O1`: the growth in assay [1] is 20%; in [2] it was 13%; in assay [3] it was -2.27% (active); in assay [4], 38%; in assay [5] it was 26.3%; in [6], 15.7%. Besides, the growth is 21.5% in [7]; 20.7% in [8]; 26.2% in assay [9]; 55.8% in [10]; 45.1% in assay [11]; 39.7% in assay [12]. Also, the growth is 41.3% in assay [13]; 32.7% in assay [14]; 52.6% in assay [15]; 46.3% in assay [16]; 52.1% in assay [17]; 22.6% in assay [18]. Besides, the growth in [19] was 7.41% (active); in assay [20], 14.3%.

As to `Cc1c(C)c(N)c(C)c(C)c1N`, the growth was 34.8% in [1]; 25.7% in [2]; 110% in [3]; 82.1% in assay [4]; 78.1% in [5]; 73.6% in assay [6]. Besides, the growth is 93% in [7]; 66.3% in assay [8]; 51.9% in assay [9]; 106% in assay [10]; 15% in [11]; 108% in assay [12]. The growth in assay [13] was 72.6%; in [14], 60.6%; in [15], 90.8%; in assay [16], -8.61% (active); in assay [17], 46.6%; in assay [18], 102%. Further, the growth in [19] is 103%; in assay [20] it was 91.8%.
